In the library only some 3.2% were active in any assay of this set; here they are far more common.
CDK5 inh: inhibitors of human CDK5/p35 kinase | inhibition, % at 10 µM | Q00535+Q15078 | actives 0.01% (n = 330,000) | Recombinant CDK5/p35, ADP-Glo luminescence, 60 min;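 active means highest replicate inhibition of at least 50% and at least 75% of replicates reaching 50%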;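 further: plate controls were DMSO neutral control for no effect and GW8510 at 10 µM for full effect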
DYRK1A inh: Dyrk1A (rat) kinase inhibition. Q63470. ADP-Glo luminescence, NFATc1 peptide. inhibition, % at 12.5 µM. actives 0.43% (n = 310,000); in the data active means inhibition above about 50%;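 further: plate controls were vehicle with enzyme for no effect and no enzyme for full effect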
Rtt109 HAT inh: inhibitors of Candida albicans Rtt109/Vps75 histone acetyltransferase; Q5AAJ8; purified Rtt109/Vps75, ThioGlo CoA-SH fluorescence, 4 h; inhibition, % at 34.9 µM; actives 0.16% (n = 330,000); AID 540336;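 active means inhibition of at least 50% in every replicate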
Target sequence (Q5AAJ8 whole entry, looked up): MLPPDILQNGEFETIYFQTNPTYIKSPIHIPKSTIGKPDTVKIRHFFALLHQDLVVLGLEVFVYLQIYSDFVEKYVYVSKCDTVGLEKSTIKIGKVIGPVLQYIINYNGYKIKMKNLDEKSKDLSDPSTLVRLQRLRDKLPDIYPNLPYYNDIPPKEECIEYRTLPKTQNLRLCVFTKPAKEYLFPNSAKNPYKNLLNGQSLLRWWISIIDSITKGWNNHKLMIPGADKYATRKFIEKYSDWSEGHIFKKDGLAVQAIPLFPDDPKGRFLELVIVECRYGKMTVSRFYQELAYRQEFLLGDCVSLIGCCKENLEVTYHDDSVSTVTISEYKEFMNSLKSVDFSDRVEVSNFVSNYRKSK
dFosB act-1: activators of mouse delta FosB homodimer | P13346 | purified delta FosB, TAMRA-CDK5 oligo fluorescence polarization; percent of positive-control signal above neutral wells | activation, % at 25 µM | actives 0.99% (n = 340,000);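 active means mean activation above about 17%, with every replicate also reaching it, limit read from the data, passing the limit was not always enough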
SMARCA2 act: activators of SMARCA2 function | actives 1% (n = 370,000) | MG213 cells, MMTV-luciferase reporter, dexamethasone, overnight | activation, % at 9.1 µM; in the data active means activation above about 7.8%;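 further: 0% = vehicle wells and 100% = reference activator wells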
esBAF inh: SWI/SNF esBAF complex inhibition; actives 2% (n = 350,000); reporter increase, % at 12.5 µM; AID 602393; mouse ES cells, Bmi1-luciferase knock-in reporter, 24 h; 100% = twice the neutral-well signal; in the data active means activation above about 40%;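 further: 0% = median of the plate's neutral control wells and 100% = double that signal; a rise in the Bmi1 reporter signal indicates esBAF inhibition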
dFosB act-2: enhances mouse delta FosB homodimer binding to DNA; shares compounds with dFosB act-1; purified delta FosB, TAMRA-CDK5 oligo fluorescence polarization; normalised: neutral wells 0, positive control 100; activation, % at 24.9 µM; 2,400 tested, under 10 active; AID 588690;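 active means highest replicate activation at or above 34% and every replicate reaching that threshold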;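 further: higher polarization means more probe DNA bound by delta FosB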
Active calls of the source: *; ? = inconclusive; . = not tested or not shown.

SMILES	CDK5 inh	DYRK1A inh	Rtt109 HAT inh	dFosB act-1	SMARCA2 act	esBAF inh	dFosB act-2
O=C(CCc1nc2ccccc2c(=O)[nH]1)Nc1nnc(SCc2ccc(Cl)cc2)s1	2	15	-6	?	-1	0	.
O=C(Cn1cnc2sc(-c3ccccc3)cc2c1=O)NCc1ccccc1	0	-6	2	32*	-2	3	5
NC1=NC[C@@H](Cc2ccc(O)cc2)N1CCc1cccc(F)c1	-4	18	4	-10	1	-3	.
Cc1cc(O)c(-c2cc(C(=O)Nc3ccc(S(=O)(=O)N4CCOCC4)cc3)[nH]n2)cc1C	1	3	-4	25*	-3	4	2
Cc1ccccc1NC(=O)Cc1nc(COC(=O)c2cc([N+](=O)[O-])ccc2N)cs1	0	.	-1	27*	-1	3	-7
C=CCn1c(=NC(=O)c2cc(Cl)sc2Cl)sc2cc(S(N)(=O)=O)ccc21	0	3	-8	25*	4	.	4
Cc1cc(CN2CCCCC2)oc1C(=O)O	-9	-6	1	-8	1	.	.
CCN(CC)CCN(C(=O)c1cc2c(ccc3ccccc32)oc1=O)c1nc2cc3c(cc2s1)OCCO3	-3	.	-1	71*	-1	25	0
COc1ccc(-c2ccc(=O)n(CC(=O)Nc3ccc4c(c3)OCCO4)n2)cc1	0	3	3	22*	-2	-5	-3
C[C@@H]1CN([C@@H](C)CO)S(=O)(=O)c2ccc(Br)cc2O[C@@H]1CN(C)C	.	.	.	.	.	-4	.
CCOc1ccc(-c2c(C(=O)N/N=C/c3ccc(Cl)cc3)nnn2-c2nonc2N)cc1	.	.	11	45*	-2	6	5
Cc1ccc(C)c(NC(=O)CSc2nnc(NC(=O)C3CC3)s2)c1	0	-1	1	28*	3	4	5
COc1cc(/C=N\NC(=O)c2ccc(C)nc2)ccc1OC(=O)c1ccc2c(c1)OCO2	1	-3	-6	139*	8	.	7
CCOC(=O)Nc1ccc(OC)c([N+](=O)[O-])c1	-2	-2	11	-3	0	-4	.
Cc1cc(C)cc(NC(=O)Cn2nnc(C(=O)NCc3ccc(F)cc3)c2N)c1	2	0	19	58*	-2	-9	3
C[C@H]1CCCCO[C@H](CN(C)S(=O)(=O)c2ccccc2)[C@@H](C)CN([C@@H](C)CO)C(=O)c2cc(NC(=O)Nc3ccc(C(F)(F)F)cc3)ccc2O1	.	.	.	.	.	-8	.
COc1ccc(S(=O)(=O)N(C)C[C@@H]2OCCCC[C@@H](C)Oc3ccc(NC(=O)c4ccncc4)cc3C(=O)N([C@H](C)CO)C[C@@H]2C)cc1	.	.	.	.	.	-1	.
C=CCn1c(C)cc(-c2csc(NC(=O)C3CCN(c4ncnc5sc(C)c(C)c45)CC3)n2)c1C	1	.	-9	30*	-3	3	0
O=C(Nc1cc(Cl)ccc1Cl)c1cc(-c2ccco2)on1	1	-6	-20	18*	4	5	-4
C[C@H](CO)N1C[C@H](C)[C@@H](CN(C)C(=O)Nc2ccc(F)cc2)Oc2ccc(NC(=O)Cn3cnnn3)cc2CC1=O	.	.	.	.	.	-6	.
O=C(C[C@H]1C[C@@H]2c3cc(NC(=O)c4ccc5c(c4)OCO5)ccc3O[C@@H]2[C@H](CO)O1)NCc1ccccn1	.	.	.	.	.	-4	.
CCOC(=O)c1oc2ccccc2c1N	-2	-6	-2	-1	2	.	.
CC(=O)c1cccc(NC(=O)Cc2coc3cc4c(cc23)CCC4)c1	-2	-2	-4	41*	0	4	3
O=C(COc1ccc(/C=N/NC(=O)c2ccccc2O)cc1)Nc1ccc([N+](=O)[O-])cc1	0	2	-3	24*	1	.	-3
C[C@@H]1CN([C@H](C)CO)C(=O)c2cc(-c3cncnc3)cnc2O[C@@H]1CN(C)C(=O)Cc1ccccc1	.	.	.	.	.	5	.
Cn1cc(/C=N/NC(=O)c2cccc([N+](=O)[O-])c2)c2ccccc21	-5	11	1	8	4	-9	.
